Assay outcomes as filed in PubChem BioAssay.
SKN-1 block: blocks SKN-1 activity in C. elegans; inhibition, % at 21.8 µM; C. elegans VP596 Pgst-4::GFP/RFP ratio, acrylamide-induced, 24 h; actives 0.49% (n = 360,000);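 active = interference check ratio from 0.5 to 1.5 plus GFP to RFP signal ratio inhibition reaching or exceeding a fixed threshold, cut at about 30% in these data, passing the limit was not always enough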
Vif imaging: inhibitors of HIV Vif; HEK293T cells, Vif self-association by quenched fluorescence, imaging, 24 h; inhibition, % at 7.49 µM; actives 0.35% (n = 340,000); AID 602346; in the data active = inhibition above about 50%, passing the limit was not always enough
NadD block: NadD (S. aureus) enzyme inhibition | purified NadD enzyme, colorimetric absorbance read-out | inhibition, % at 20 µM | actives 0.78% (n = 360,000); in the data active = inhibition above about 26%
SMARCA2 act: increases SMARCA2 function in MMTV reporter cells | MG213 cells, MMTV-luciferase reporter, dexamethasone, overnight | activation, % at 9.1 µM | actives 1% (n = 370,000); in the data active = activation above about 7.8%;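 also: 0% = vehicle wells and 100% = reference activator wells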
GRIN3A LBD mod: modulates the human NR3A ligand-binding domain. NR3A LBD differential scanning fluorimetry, Tm shift; 0% = protein alone, 100% = glycine-bound protein. Tm shift relative to glycine control, % at 25 µM. actives 2.5% (n = 340,000). AID 1259313;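 active = melting temperature shift of at least 10% of the positive control shift, at one fixed dose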
esBAF inh: SWI/SNF esBAF complex inhibition | reporter increase, % at 12.5 µM | mouse ES cells, Bmi1-luciferase knock-in reporter, 24 h; 100% = twice the neutral-well signal | AID 602393 | actives 2% (n = 350,000); in the data active = activation above about 40%;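 also: 0% = median of the plate's neutral control wells and 100% = double that signal; a rise in the Bmi1 reporter signal indicates esBAF inhibition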
* = called active by the depositor; . = no result given. Most compounds without a hit are left out; they make up all but 5.2% or so of the library.

SMILES | SKN-1 block | Vif imaging | NadD block | SMARCA2 act | GRIN3A LBD mod | esBAF inh
CC(C)(C)c1ccc(C(=O)NCC(=O)OCC(=O)Nc2nc(-c3ccc(F)cc3)cs2)cc1 | 15 | 3 | 13 | 4 | 10* | .
CNc1ccc(Br)cc(C(=O)/C=C/c2cccc(OC)c2OC)c1=O | -10 | 75* | 20 | 3 | -1 | 8
CCNC(=O)Nc1ccc2c(c1)C(=O)N(C)[C@@H]1CC[C@@H](CC(=O)NCC3CCCCC3)O[C@@H]1CO2 | . | . | . | . | . | -3
CC1CCCN(C(=O)COC(=O)c2n[nH]c3ccccc23)C1 (stereo unspecified) | 2 | 12 | 3 | 2 | 1 | 70*
C/C(=N\NC(=O)c1c[nH]c2ccccc12)c1ccc(C)s1 | 5 | . | -2 | 1 | 15* | .
Cc1nn(-c2cccc([N+](=O)[O-])c2)c(N)c1-c1ccccc1 | 4 | 3 | -1 | 2 | 0 | 66*
O=C(Nc1nc2c(s1)CCCC2)c1ccc(N2C(=O)CCC2=O)cc1 | 14 | 1 | -4 | 3 | 1 | 44*
COc1ccc(C(=O)O/N=C(\N)c2ccc(OC)c(OC)c2)c(OC)c1 | -1 | 0 | -7 | . | -2 | 56*
C[C@H]1CN(S(=O)(=O)c2c(F)cccc2F)CCN1S(=O)(=O)c1ccc2c(c1)OCCO2 | 14 | 4 | -12 | -1 | 11* | 4
C[C@H]1CN([C@@H](C)CO)C(=O)Cc2cc(NC(=O)Cc3ccccc3)ccc2O[C@H]1CN(C)C(=O)Nc1ccc(F)cc1 | . | . | . | . | . | 6
Clc1ccc(Nc2ccc(NCc3ccccc3)nn2)cc1 | 18 | 2 | -5 | 0 | 24* | .
COC(=O)c1cc(Cl)c(NC(=O)c2ccc(C(C)(C)C)cc2)cc1OC | 1 | -6 | -6 | -2 | 2 | 16
O=C(/C=C/Nc1ccc(F)cc1Br)c1ccccc1 | 37* | -6 | -4 | -2 | -2 | -53
CN(C)S(=O)(=O)c1ccc(C(=O)NCCOc2ccc(F)cc2)cc1 | -5 | 8 | -4 | 3 | 0 | 61*
O=C(O)c1ccc(Nc2nc(-c3cccnc3)cs2)cc1O | -4 | 3 | -1 | 1 | -3 | 3
CCCc1nc2ccc(C)cn2c1Cc1ccccc1 | 2 | . | 3 | 3 | . | 51*
CCC(CC)C(=O)NCCc1ccc(S(N)(=O)=O)cc1 | 0 | 68* | 12 | -5 | 2 | 3
O=C(/C=C/c1c(F)cccc1Cl)Nc1nc2ccccc2[nH]1 | -3 | 1 | 2 | 0 | -2 | .
O=C(/C=C/c1ccccc1)NCCc1ccccc1 | -1 | 3 | 2 | 4 | 0 | 89*
O=C1C(c2ccccc2)c2ccccc2N1Cc1ccccc1 (stereo unspecified) | 4 | 23 | 2 | -4 | -2 | 3
CO[C@H]1CN(C)C(=O)c2cc(NC(=O)C3CC3)ccc2OC[C@@H](C)N(C)C[C@H]1C | . | . | . | . | . | 0
COc1ccc(/C=C(\C#N)C(=O)NCC2CCCO2)cc1OC (stereo unspecified) | 36* | 0 | -1 | 0 | -1 | 8
CC(C)(C)S(=O)N1Cc2cc(C(=O)O)nc(-c3cccc(-c4cc5ccccc5o4)c3)c2[C@H]1CCO (stereo partly specified) | 3 | . | 14 | 4 | . | 0
O=C(c1ccc2ncsc2c1)N1CCN(c2nc3ccccc3s2)CC1 | 2 | -13 | -1 | -3 | 4 | 8
COc1ccc(N/N=C(/C)c2cnnc(-c3ccccc3)n2)cc1 | 7 | 2 | 10 | -3 | 13* | .
SMILES | SKN-1 block | Vif imaging | NadD block | SMARCA2 act | GRIN3A LBD mod | esBAF inh
Cc1noc(C)c1S(=O)(=O)Nc1ccc2c(c1)C(=O)N([C@H](C)CO)C[C@@H](C)[C@@H](CN(C)C(=O)Nc1ccc(F)cc1)O2 | . | . | . | . | . | 2
c1ccc(COc2ccc(-c3cc4nc(NCCN5CCOCC5)ccn4n3)cc2)cc1 | 14 | -36 | -6 | 0 | . | 49*
Cc1noc(C)c1S(=O)(=O)N(C)C[C@H]1OCCCC[C@H](C)Oc2ccc(NS(=O)(=O)c3ccc(Cl)cc3)cc2C(=O)N([C@H](C)CO)C[C@@H]1C | . | . | . | . | . | 2
Cn1c(Cc2ccccc2)nnc1SCC(=O)Nc1ccccc1 | 6 | 2 | -13 | -2 | -1 | -8
CC(C)C(=O)Nc1ccc(NC(=O)c2ccc(COc3ccccc3)cc2)cc1 | 10 | -3 | 0 | -2 | 16* | -2
NC(N)=NC(=S)Nc1ccc(Cl)cc1 | 13 | -4 | -5 | 0 | -21 | 47*
Clc1ccc(-c2noc(/C=C/c3ccccc3)n2)cc1 | 1 | 0 | 2 | -1 | -1 | 31
